PubChem BioAssay (NCATS)
Records with an inconclusive call do not appear. Activity calls are given as the source filed them. The call rests on the fitted dose curve; in most records, active means well fitted inhibition curve with a large enough effect; inconclusive means small, poorly fitted or top-dose-only effect, or effect the other way; inactive means flat fitted curve, though single readings scatter.

assay: qHTS for Inhibitors of Plasmodium falciparum (CP250) proliferation (AID 504320); conditions: P. falciparum CP250 in erythrocytes, SYBR Green DNA, 72 h; series mostly up to 6.7 µM
Text: Plasmodium falciparum is a virulent malarial parasite that kills 1-2 million people worldwide each year. Malaria not only inflicts tremendous suffering and morbidity on the human population, but has dramatically influenced the course of civilization with profound sociological and economic implications (Shah, S. 2010). Transmitted by mosquitoes, the sporozoite form of the parasite enters the blood stream to infect hepatocytes, where they become merozoites that infect red blood cells (erythrocytes). Within erythrocytes, merozoites begin a […] cycle of growth and division, after which the parasite is released to infect new red blood cells. Gametocytes, which form within erythrocytes as well, circulate in the bloodstream and are ingested by the mosquito, thereby completing the life cycle (see CDC website). To profile malarial lines for differential chemical responses and to identify inhibitors of malarial growth, an assay that measures P. falciparum growth and replication within erythrocytes was employed. This assay uses a DNA binding fluorescent dye (SYBR Green) to detect parasite DNA following cell lysis. Because mature erythrocytes lack DNA, only Plasmodium-derived DNA is detected. The P. falciparum line cp250, derived from a malarial isolate from Cambodia, (Mu, J., et al. 2010) was added to the panel of lines, Dd2, HB3, 7G8 and GB4 in this study. Laboratory of Assay Development and Screening Technology [ADST] and NIH Chemical Genomics Center [NCGC] Boston University, Chemistry Department, Center for Chemical Methodology and Library Development [CMLD-BU] NIH National Institute of Allergy and Infectious Diseases [NIAID]
ADST Assay Protocol Summary: The 1536-well SYBR Green viability assay was based on the method of Bennett et al (2004) and described previously in 1536-well format (Yuan J., et al. 2009). For screening 3 ul culture medium was dispensed into 1536 well black clear bottom plates (Aurora Biotechnologies) using a Multidrop Combi (Thermo Fisher Scientific Inc.), 23 nL compounds in DMSO were added by a pin transfer (Cleveland, P.H. and Koutz, P.J, 2005) using a pin tool-based delivery system (Kalypsys), and 5 ul of erythrocytes infected with P. falciparum one of five lines (cp250, Dd2, HB3, 7G8 or GB4, 0.3% parasitemia, 2.5% hematocrit final concentration) were added. The plates were incubated at 37C in a humidified incubator in 5% CO2 for 72 h, and 2 ul lysis buffer (20 mM Tris HCl, 10 mM EDTA, 0.16% saponin, 1.6% triton X, 10X SYBR Green I (supplied as 10,000X final concentration by Invitrogen) was added to each well. The plates were mixed for 25 sec with gentle shaking and incubated overnight at room temperature in the dark. The following morning, fluorescence intensity at 485(14) nm excitation and 535(25) nm emission wavelengths was measured on an EnVision (Perkin Elmer) plate reader. Plate reads were normalized relative to the control inhibitor (0.29 uM artemisinin) and vehicle (DMSO) wells present on each plate and then corrected by an algorithm using vehicle-only control plates at the beginning and end of the compound plate stack. References Shah, S. (2010). The Fever: how malaria has ruled humankind for 500,000 years. New York, Sarah Crichton Books. CDC web site, http://www.cdc.gov/malaria/about/biology/index.html Mu, J., Myers, R.A., Jiang, H., Liu, S., Ricklefs, S., Waisberg, M., Chotivanich, K., Wilairatana, P., Krudsood, S., White, N.J., et Plasmodium falciparum genome-wide scans for positive selection, recombination hot spots and resistance to antimalarial drugs Nature Genetics 2010, 42, pp 268-271 Bennett TN, Paguio, M., Gligorijevic, B., Seudieu, C., Kosar, A. D., Davidson, E., and Roepe, P. D. Novel, rapid, and inexpensive cell-based quantification of antimalarial drug efficacy Antimicrobial Agents Chemother. 2004, 48(5): pp 1807-10 Yuan J, Johnson RL, Huang RL, Wichterman J, Jiang HY, Hayton K, Fidock DA, Wellems TE, Inglese J, Austin CP, Su XZ. […]

Potency, inactive:
CCN1C(=NCc2ccc(OC)cc2)NC(c2cccc(C(F)(F)F)c2)C(C(=O)OC)=C1C (stereo not given), O=C1[C@H]2[C@@H]3[C@@H](O)[C@H](O)CC(=NOCc4ccccc4)[C@H]3CC[C@H]2C(=O)N1Cc1ccc2c(c1)OCO2, CCN1C(=NCc2ccc3c(c2)OCO3)NC(CCc2ccccc2)C(C(=O)OC)=C1C (stereo not given), CC(C)=CCCC(C)=CC=CC1=CC2(C)CC1(C)C(C=C(C)CCC=C(C)C)CC2=O (stereo not given), C=CCOC(=O)N[C@H](c1ccccc1)C(C(C)=O)C(C)=O, Cc1cccc(C)c1Nc1oc(-c2ccccc2)nc1-c1ccccc1, COC(=O)C1=C(C)[C@@H](O)[C@@H](C)[C@](C)(c2cc(OC)c(C)c(OC)c2COc2ccccc2)O1, O=C1NC[C@H](c2ccccc2)N1, COc1cccc([C@@H]2NC(=O)CC=C[C@H](C)[C@H](c3cccc(OC)c3)NC(=O)CC=C[C@H]2C)c1, COC(=O)[C@@H]1[C@@H](c2cccc(C(F)(F)F)c2)NC(=O)N(Cc2ccccc2)[C@@H]1C, CCN1C(=NCCCOC(C)C)N[C@@H](CCc2ccccc2)[C@H](C(=O)OC)[C@H]1C, CC(C)OC(=O)[C@H](C)NC(=O)N1CCc2nc(COc3ccccc3)c3c(c2C1)CO[C@@H](C)C3, C[C@@H]1[C@H](c2ccccc2)c2cc3ccccc3nc2C(=O)C[C@@H]1C(=O)N1CCCC1, COCc1cc2cc3c(cc2c2c(C(=O)OC)c(C(=O)OC)c(C(=O)OC(C)(C)C)n12)OCO3, C[C@@H]1C=CCCO[C@]12C(=O)N(Cc1ccc(Br)cc1)c1ccccc12, COC(=O)NC(c1ccc2c(c1)OCO2)C(C(=O)OC)C(=O)OC (stereo not given), COC(=O)NC(c1ccccc1)c1c[nH]c2ccccc12 (stereo not given), CC1(OC(=O)C2CCCC2)C(=O)C=C2C=C(c3ccc(C#N)cc3)OC=C2C1=O (stereo not given), COc1ccc(O[C@H]2C=C[C@@H](c3ccccc3)O[C@H]2CON=C2c3cc(OC)ccc3O[C@H](c3cccc(OC)c3)[C@H]2O)cc1, CCCCCCCc1cc2ccccc2c2c(C(=O)OC)c(C)c(C(=O)OC)n12, COc1ccc([C@]23Cc4ccccc4[C@H](O2)C2=C(O3)C(=O)c3ccccc3C2=O)cc1, C[C@@H](c1ccccc1)N1C(=O)[C@@H]2[C@H]3[C@H](O)[C@H](O)CC(=NOC[C@@H](O)COCc4ccco4)[C@H]3CC[C@H]2C1=O, COC(=O)C1=C(C(=O)OC)[C@@H]2N(Cc3ccccc3)c3ccccc3[C@@]23CCC(=O)N(CCc2ccccn2)C3=N1, COCCN1C(=O)N[C@@H](CCc2ccccc2)[C@@H](C(=O)OC)[C@H]1C, C[C@@H]1CC[C@H]2C(=O)N(Cc3cccc([N+](=O)[O-])c3)C[C@@H](O)CN2[C@@H]1c1cccc(Br)c1, C=C[C@@]1(C)CCC=C2C(=O)CCC[C@H]21, COc1cc(OC)c([C@@H]2O[C@H](CO)[C@@H](O)[C@H](O)[C@@H]2O)c(OC)c1, COCC1=C(C(=O)OC)C(c2ccccc2)N(C(C)=O)C(=O)N1 (stereo not given), Cc1ccc(S(=O)(=O)NC(CCc2ccccc2)CC(=O)C(C)(C)C)cc1 (stereo not given), COC(=O)C=C[C@H]1c2ccccc2[C@@H](OC)[C@@H]1C, CCCCC1=CC2=C(c3ccco3)C(=O)C(C)(OC(=O)c3ccc(OC)cc3)C(=O)C2=CN1CCN1CCOCC1 (stereo not given), CCCCCCCc1cc2ccccc2c2c(C(=O)OC)c(C(=O)OC)c(C(=O)OC)n12, CC#CCN1C(=O)NC(c2ccccc2)C(C#N)=C1C (stereo not given), C#CCCCON=C1C[C@@H](O)[C@H](O)[C@H]2[C@@H]3C(=O)N(c4ccc(F)cc4F)C(=O)[C@@H]3CC[C@@H]12, C[C@H]1Cc2c(COc3ccccc3)nc3c(c2CO1)CN(C(=O)C1CC1)CC3, COc1ccc([C@]23Cc4cc(OC)c(OC)cc4[C@H](O2)C2=C(CC4(CCCCC4)OC2=O)O3)cc1, CCOC(=O)CN1C(=O)C2(CC(C)=C[C@@H](C)O2)c2c(Br)cccc21 (stereo not given in full), CC(=O)OC[C@H]1O[C@@H](ON=C2C[C@@H](O)[C@@H](O)[C@@H]3[C@H]4C(=O)N(Cc5ccccc5)C(=O)[C@@H]4CC[C@@H]23)[C@H](OC(C)=O)[C@@H](OC(C)=O)[C@H]1OC(C)=O, COc1cc2c(cc1OC)CSC1C(=O)N(C)C(SC2)C(=O)N1C, C=C(CCN1C=C(C(=O)OCC)C(c2ccccc2)NC1=O)c1ccc(Cl)cc1 (stereo not given)
